# Several values for one entry are separate records, joined by “and”; a condition that tells them apart may be missing. Equal entries are not always repeated. The panel holds about 79,000 compounds, 15% with a hit somewhere; the sample as a whole holds those more often. Where a structure was tested more than once in an assay, its records may differ in their call. Activity calls are given as the source filed them. Rule as the data show it: active = growth inhibition above about 70%; inactive = the rest.
# Experiments:
# [1] = NCI Yeast Anticancer Drug Screen. Data for the rad50 strain (AID 155);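 also: 0% = growth of vehicle-only cultures of the same strain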; details: S. cerevisiae rad50 strain growth inhibition, stronger effect = higher value
# Procedure, shortened: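 Growth of the mutant yeast was measured after compound exposure and referenced to vehicle-treated cultures.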
# [2] = NCI Yeast Anticancer Drug Screen. Data for the mec2-1 strain (AID 157); details: S. cerevisiae mec2-1 strain, stronger effect = higher value
# Procedure, shortened: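 Using mec2-1 yeast: add compound, measure growth, express inhibition versus vehicle-treated cultures.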
# [3] = NCI Yeast Anticancer Drug Screen. Data for the sgs1 mgt1 strain (AID 161);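 also: 0% = growth of cultures given vehicle only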; details: S. cerevisiae sgs1 mgt1 strain, stronger effect = higher value
# Procedure, shortened: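 This yeast growth screen uses a strain with defined DNA-repair lesions; compound-treated growth is compared with vehicle-treated growth.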
# [4] = NCI Yeast Anticancer Drug Screen. Data for the cln2 rad14 strain (AID 165);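 also: 0% = growth equal to vehicle treated cultures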; details: S. cerevisiae cln2 rad14 strain, stronger effect = higher value
# Procedure, shortened: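 Yeast strain cln2 rad14, bearing defects in cell cycle control and DNA repair, serves as the test system; values reflect growth inhibition compared with vehicle.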
# [5] = NCI Yeast Anticancer Drug Screen. Data for the bub3 strain (AID 167); details: S. cerevisiae bub3 mutant strain, stronger effect = higher value
# Procedure, shortened: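 Whole-cell yeast assay. The mutant strain was incubated with compounds, and growth inhibition was determined by comparison with vehicle-treated cells.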
# [6] = NCI Yeast Anticancer Drug Screen. Data for the wt2 strain (AID 169);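 also: 0% = growth of vehicle-treated yeast cultures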; details: S. cerevisiae wt2 strain growth inhibition, stronger effect = higher value
# Procedure, shortened: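 Treated yeast vs. vehicle-treated yeast: growth inhibition determined.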
# [7] = NCI Yeast Anticancer Drug Screen. Data for the mlh1 rad18 strain (AID 175); details: S. cerevisiae mlh1 rad18 strain growth inhibition, stronger effect = higher value
# Procedure, shortened: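 Steps: expose repair-defective yeast to compound; measure growth; express inhibition against vehicle-treated controls.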
# [8] = at 5.0 µM (retest, dose inferred, filed as 0.5)
# [9] = at 50.0 µM (retest, dose inferred, filed as 5.0)
smiles,measurement,setting,value
c1ccc2nc3c(ccc4ccccc43)cc2c1,growth inhibition,[1]; [8],22% (inactive)
same,growth inhibition,[1]; [9],31% (inactive)
same,growth inhibition,[1]; at 50.0 µM,86% (active)
same,growth inhibition,[2]; [8],41% (inactive)
same,growth inhibition,[2]; [9],45% (inactive)
same,growth inhibition,[2]; at 50.0 µM,75.9% (active)
same,growth inhibition,[3]; [8],-17% (inactive)
same,growth inhibition,[3]; [9],94% (active)
same,growth inhibition,[3]; at 50.0 µM,84.5% (active)
same,growth inhibition,[4]; [8],5% (inactive)
same,growth inhibition,[4]; [9],91% (active)
same,growth inhibition,[4]; at 50.0 µM,68.7% (inactive)
same,growth inhibition,[5]; [8],0% (inactive)
same,growth inhibition,[5]; [9],99% (active)
same,growth inhibition,[5]; at 50.0 µM,84% (active)
same,growth inhibition,[6]; at 1.2 µM,18% (inactive)
same,growth inhibition,[6]; at 3.7 µM,16% (inactive)
same,growth inhibition,[6]; at 11.0 µM,64% (inactive)
same,growth inhibition,[6]; at 33.0 µM,94% (active)
same,growth inhibition,[6]; at 100.0 µM,89% (active)
same,growth inhibition,[7]; [8],20% (inactive)
same,growth inhibition,[7]; [9],49% (inactive)
same,growth inhibition,[7]; at 50.0 µM,83% (active)
ClCCCN(CCCCl)c1ccc(C=Nc2cccc(Cl)c2)cc1,growth inhibition,[1]; [8],16% (inactive)
same,growth inhibition,[1]; [9],89% (active)
same,growth inhibition,[1]; at 50.0 µM,91.3% (active)
same,growth inhibition,[2]; [8],-4% (inactive)
same,growth inhibition,[2]; [9],8% (inactive)
same,growth inhibition,[2]; at 50.0 µM,-1.2% (inactive)
same,growth inhibition,[3]; [8],24% (inactive)
same,growth inhibition,[3]; [9],90% (active)
same,growth inhibition,[3]; at 50.0 µM,92.8% (active)
same,growth inhibition,[4]; [8],8% (inactive)
same,growth inhibition,[4]; [9],88% (active)
same,growth inhibition,[4]; at 50.0 µM,86.2% (active)
same,growth inhibition,[5]; [8],-4% (inactive)
same,growth inhibition,[5]; [9],-14% (inactive)
same,growth inhibition,[5]; at 50.0 µM,-13% (inactive)
CC[N+](C)(C)c1ccccc1,growth inhibition,[1]; [8],42% (inactive)
same,growth inhibition,[1]; [9],90% (active)
same,growth inhibition,[1]; at 50.0 µM,61.8% (inactive)
same,growth inhibition,[2]; [8],48% (inactive)
same,growth inhibition,[2]; [9],93% (active)
same,growth inhibition,[2]; at 50.0 µM,26.7% (inactive)
same,growth inhibition,[3]; [8],-40% (inactive)
same,growth inhibition,[3]; [9],1% (inactive)
same,growth inhibition,[3]; at 50.0 µM,48.2% (inactive)
same,growth inhibition,[4]; [8],46% (inactive)
same,growth inhibition,[4]; [9],24% (inactive)
same,growth inhibition,[4]; at 50.0 µM,17.9% (inactive)
same,growth inhibition,[5]; [8],-1% (inactive)
same,growth inhibition,[5]; [9],28% (inactive)
same,growth inhibition,[5]; at 50.0 µM,74.2% (active)
same,growth inhibition,[6]; at 1.2 µM,-24% (inactive)
same,growth inhibition,[6]; at 3.7 µM,-23% (inactive)
same,growth inhibition,[6]; at 11.0 µM,-25% (inactive)
same,growth inhibition,[6]; at 33.0 µM,-16% (inactive)
same,growth inhibition,[6]; at 100.0 µM,-24% (inactive)
same,growth inhibition,[7]; [8],45% (inactive)
same,growth inhibition,[7]; [9],82% (active)
same,growth inhibition,[7]; at 50.0 µM,28.9% (inactive)
Cc1nc2cc(Cl)ccc2n1-c1ccccc1,growth inhibition,[1]; [8],39% (inactive)
same,growth inhibition,[1]; [9],92% (active)
same,growth inhibition,[1]; at 50.0 µM,66.9% (inactive)
same,growth inhibition,[2]; [8],38% (inactive)
same,growth inhibition,[2]; [9],98% (active)
same,growth inhibition,[2]; at 50.0 µM,17% (inactive)
same,growth inhibition,[3]; [8],-7% (inactive)
same,growth inhibition,[3]; [9],94% (active)
same,growth inhibition,[3]; at 50.0 µM,77.2% (active)
same,growth inhibition,[4]; [8],32% (inactive)
same,growth inhibition,[4]; [9],99% (active)
same,growth inhibition,[4]; at 50.0 µM,44% (inactive)
same,growth inhibition,[5]; [8],4% (inactive)
same,growth inhibition,[5]; [9],97% (active)
same,growth inhibition,[5]; at 50.0 µM,76.5% (active)
same,growth inhibition,[6]; at 1.2 µM,7% (inactive)
same,growth inhibition,[6]; at 3.7 µM,11% (inactive)
same,growth inhibition,[6]; at 11.0 µM,9% (inactive)
same,growth inhibition,[6]; at 33.0 µM,37% (inactive)
same,growth inhibition,[6]; at 100.0 µM,96% (active)
same,growth inhibition,[7]; [8],36% (inactive)
same,growth inhibition,[7]; [9],85% (active)
same,growth inhibition,[7]; at 50.0 µM,60.2% (inactive)
COc1nc(N)c(NC2OCC(O)C(O)C2O)c(=O)n1C (configuration not stated),growth inhibition,[1]; at 50.0 µM,-32.8% (inactive) [middle of 5 runs]
CCCCCC(C)c1ccc(O)c(C)c1 (configuration not stated),growth inhibition,[1]; [8],49% (inactive)
same,growth inhibition,[1]; [9],94% (active)
same,growth inhibition,[1]; at 50.0 µM,81.7% (active)
same,growth inhibition,[2]; [8],49% (inactive)
same,growth inhibition,[2]; [9],95% (active)
same,growth inhibition,[2]; at 50.0 µM,56.2% (inactive)
same,growth inhibition,[3]; [8],-10% (inactive)
same,growth inhibition,[3]; [9],43% (inactive)
same,growth inhibition,[3]; at 50.0 µM,68.9% (inactive)
same,growth inhibition,[4]; [8],41% (inactive)
same,growth inhibition,[4]; [9],75% (active)
same,growth inhibition,[4]; at 50.0 µM,61.7% (inactive)
same,growth inhibition,[5]; [8],32% (inactive)
same,growth inhibition,[5]; [9],55% (inactive)
same,growth inhibition,[5]; at 50.0 µM,86.1% (active)
same,growth inhibition,[6]; at 1.2 µM,4% (inactive)
same,growth inhibition,[6]; at 3.7 µM,-2% (inactive)
same,growth inhibition,[6]; at 11.0 µM,-6% (inactive)
same,growth inhibition,[6]; at 33.0 µM,0% (inactive)
same,growth inhibition,[6]; at 100.0 µM,99% (active)
same,growth inhibition,[7]; [8],45% (inactive)
same,growth inhibition,[7]; [9],99% (active)
same,growth inhibition,[7]; at 50.0 µM,72.5% (active)
OC(CF)(c1ccc(Cl)cc1)c1ccc(Cl)cc1,growth inhibition,[1]; [8],37% (inactive)
same,growth inhibition,[1]; [9],74% (active)
same,growth inhibition,[1]; at 50.0 µM,90.3% (active)
same,growth inhibition,[2]; [8],24% (inactive)
same,growth inhibition,[2]; [9],75% (active)
same,growth inhibition,[2]; at 50.0 µM,92.5% (active)
same,growth inhibition,[3]; [8],6% (inactive)
same,growth inhibition,[3]; [9],91% (active)
same,growth inhibition,[3]; at 50.0 µM,92.8% (active)
same,growth inhibition,[4]; [8],39% (inactive)
same,growth inhibition,[4]; [9],97% (active)
same,growth inhibition,[4]; at 50.0 µM,91.4% (active)
same,growth inhibition,[5]; [8],1% (inactive)
same,growth inhibition,[5]; [9],91% (active)
same,growth inhibition,[5]; at 50.0 µM,91% (active)
same,growth inhibition,[6]; at 1.2 µM,16% (inactive)
same,growth inhibition,[6]; at 3.7 µM,16% (inactive)
same,growth inhibition,[6]; at 11.0 µM,17% (inactive)
same,growth inhibition,[6]; at 33.0 µM,93% (active)
same,growth inhibition,[6]; at 100.0 µM,99% (active)
same,growth inhibition,[7]; [8],39% (inactive)
same,growth inhibition,[7]; [9],75% (active)
same,growth inhibition,[7]; at 50.0 µM,89% (active)
C[n+]1c2cc(N)ccc2cc2ccc(N)cc21,growth inhibition,[1]; [8],55% (inactive) and 100% (active)
same,growth inhibition,[1]; [9],98% (active) and 99% (active)
same,growth inhibition,[1]; at 50.0 µM,97.4% (active) and 75.2% (active)
same,growth inhibition,[2]; [8],11% (inactive) and 100% (active)
same,growth inhibition,[2]; [9],99% (active) and 100% (active)
same,growth inhibition,[2]; at 50.0 µM,75.3% (active) and 79% (active)
same,growth inhibition,[3]; [8],3% (inactive) and -17% (inactive)
same,growth inhibition,[3]; [9],97% (active) and 44% (inactive)
same,growth inhibition,[3]; at 50.0 µM,67.9% (inactive) and 78.2% (active)
same,growth inhibition,[4]; [8],10% (inactive) and 35% (inactive)
same,growth inhibition,[4]; [9],97% (active) and 64% (inactive)
same,growth inhibition,[4]; at 50.0 µM,53.9% (inactive) and 39.6% (inactive)
same,growth inhibition,[5]; [8],-1% (inactive) and -18% (inactive)
same,growth inhibition,[5]; [9],99% (active) and 88% (active)
same,growth inhibition,[5]; at 50.0 µM,86.5% (active) and 81.6% (active)
same,growth inhibition,[6]; at 1.2 µM,-6% (inactive)
same,growth inhibition,[6]; at 3.7 µM,-12% (inactive)
same,growth inhibition,[6]; at 11.0 µM,4% (inactive)
same,growth inhibition,[6]; at 33.0 µM,25% (inactive)
same,growth inhibition,[6]; at 100.0 µM,84% (active)
same,growth inhibition,[7]; [8],28% (inactive) and 100% (active)
same,growth inhibition,[7]; [9],97% (active) and 100% (active)
same,growth inhibition,[7]; at 50.0 µM,91.3% (active) and 83.5% (active)
Nc1ccccc1Oc1ccc(Cl)cc1Cl,growth inhibition,[1]; [8],27% (inactive)
same,growth inhibition,[1]; [9],48% (inactive)
same,growth inhibition,[1]; at 50.0 µM,92% (active)
same,growth inhibition,[2]; [8],37% (inactive)
same,growth inhibition,[2]; [9],61% (inactive)
same,growth inhibition,[2]; at 50.0 µM,92.7% (active)
same,growth inhibition,[3]; [8],-21% (inactive)
same,growth inhibition,[3]; [9],98% (active)
same,growth inhibition,[3]; at 50.0 µM,93% (active)
same,growth inhibition,[4]; [8],22% (inactive)
same,growth inhibition,[4]; [9],98% (active)
same,growth inhibition,[4]; at 50.0 µM,92.3% (active)
same,growth inhibition,[5]; [8],-18% (inactive)
same,growth inhibition,[5]; [9],95% (active)
same,growth inhibition,[5]; at 50.0 µM,92.3% (active)
same,growth inhibition,[6]; at 1.2 µM,-3% (inactive)
same,growth inhibition,[6]; at 3.7 µM,-16% (inactive)
same,growth inhibition,[6]; at 11.0 µM,-8% (inactive)
same,growth inhibition,[6]; at 33.0 µM,95% (active)
same,growth inhibition,[6]; at 100.0 µM,99% (active)
same,growth inhibition,[7]; [8],15% (inactive)
same,growth inhibition,[7]; [9],59% (inactive)
same,growth inhibition,[7]; at 50.0 µM,92% (active)

# From PubChem BioAssay (NCI)
